Source: PubChem BioAssay AID1347426 (Functional Genomics Laboratory (NCATS/FGL), 2020)
Screen size: about 31,000 sequences; about 1,400 (4.5%) were called active.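 The calls were made as follows: active = median seed-adjusted z-score above 1 or below -1; inactive = the rest.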 Shown is part of a subset that was picked to be rich in actives.

Assay: Novel Modifiers of Survival Motor Neuron (SMN) Protein: Gene Identification via Genome-wide siRNA Screen;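 also: luminescence tracks full-length SMN protein made from the SMN2 reporter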
Settings: HEK293T SMN2-luciferase reporter, siRNA knockdown, 72 h; actives lie on both sides
Method in brief: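 Steps: spot 1 pmol siRNA, add Lipofectamine RNAiMax in serum-free DMEM, seed HEK293T SMN2–luciferase reporter cells; incubate 72 h at 37 °C; add ONE-Glo; normalize luminescence to control siRNA, log10, MAD. Candidates: |MAD| > 1.0.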
In the case of GGCACAAUUUCAACUCCAUTT against GPR35, the median seed-adjusted z-score is reported as -1.46 (active).
For GCAUAUUAAGGAGACCUAUTT against HSD17B6, the median seed-adjusted z-score was 0.573 (inactive).
With CGUUAUCUUCAUCACCUAUTT against ABCC10 the median seed-adjusted z-score was -1.56 (active).
For AGAUCUACCCAGACCCGGATT against TRAF4, the median seed-adjusted z-score was -1.16 (active).
For GCCGAGCUCUUUAUCCUCUTT against TRHDE, the median seed-adjusted z-score was 0.429 (inactive).
In the case of GGACAAGAAGCAAAUGACATT against OLIG2, the median seed-adjusted z-score is reported as 0.00944 (inactive).
In the case of GCCGUUUCAUGUUUGUCUATT against TRPV1, the median seed-adjusted z-score is reported as -0.12 (inactive).
With AUCCUUCCCUGAAUCAUCATT against KLRC2 the median seed-adjusted z-score was -0.472 (inactive).
With GAAUUAAAGAUUUGGUUGATT against EFCAB1 the median seed-adjusted z-score was -0.719 (inactive).
For CCCAUUCCCUGUGCUCCAATT against CARD10, the median seed-adjusted z-score was -0.929 (inactive).
In the case of GGGUGAUCUUGAUACUGCATT against TOP2B, the median seed-adjusted z-score is reported as 0.225 (inactive).
With GCAAGACCUAAGCAAACUATT against BXDC1 the median seed-adjusted z-score was 0.173 (inactive).
In the case of GGCUGAGAUGCGUCGUAAATT against ARCN1, the median seed-adjusted z-score is reported as -1.25 (active).
For GAUGUAACAUUGACAUUGATT against NOTCH2, the median seed-adjusted z-score was 0.000598 (inactive).
In the case of GCGGAGAUCAGAUUAGUCATT against NCL, the median seed-adjusted z-score is reported as 1.33 (active).
For GAAUGAUGAUGCAUGCCUUTT against MS4A10, the median seed-adjusted z-score was -0.24 (inactive).
In the case of GCAUGUCCAAUGUUCCAUATT against ACAT1, the median seed-adjusted z-score is reported as -0.848 (inactive).
For CAAGAAUUCCGAUUUCCAATT against GNGT2, the median seed-adjusted z-score was -0.289 (inactive).
With GGAGGUCUCAAGUUCAACATT against LENG8 the median seed-adjusted z-score was -0.00539 (inactive).
With GCCUAUUCCUUCAAGUAUUTT against SUPT6H the median seed-adjusted z-score was -2.54 (active).
In the case of AGCAUGUGGUAGACGAGAATT against RGS19, the median seed-adjusted z-score is reported as 0.295 (inactive).
In the case of GCCGUAUAAGUGUCAAGCATT against ZNF57, the median seed-adjusted z-score is reported as 0 (inactive).
With CCACAAGCUGCAUAAGAGATT against SPTBN4 the median seed-adjusted z-score was -0.0625 (inactive).
For GCAGAGACACCUUGAAGUATT against GAD1, the median seed-adjusted z-score was 0.101 (inactive).
In the case of CGCCUCAACCUGAUCAUCATT against ENPP7, the median seed-adjusted z-score is reported as -0.478 (inactive).
For GAAAGACGAGCUUUACCUATT against GSK3A, the median seed-adjusted z-score was 0.248 (inactive).
In the case of GACUAAUGAACUACUAAAATT against HMMR, the median seed-adjusted z-score is reported as 0.389 (inactive).
For CCUUAGAUCUCGCGAAGAATT against DCT, the median seed-adjusted z-score was -0.184 (inactive).
For AAAGCGCAAUUGGUGGUAATT against DYNLT1, the median seed-adjusted z-score was 0.764 (inactive).
For GCUUUCAGCUGAACGAACUTT against LTF, the median seed-adjusted z-score was 0.236 (inactive).
In the case of UGAUGGUUGUGACAAUUGUTT against SUPT4H1, the median seed-adjusted z-score is reported as -1.01 (active).
For GCGGGACAGAAGUUAGAUATT against HCCS, the median seed-adjusted z-score was 0.00254 (inactive).
With CAUCCGACAUUGAAGUUGATT against B2M the median seed-adjusted z-score was -0.367 (inactive).
With AAUCGAUCCUCAAUCCUUATT against ZNF676 the median seed-adjusted z-score was -0.499 (inactive).
With CCUUUACGUUCAAAUCACATT against ZNF268 the median seed-adjusted z-score was 0.0358 (inactive).
For GCGCAGCCUUUAGAGGAUATT against UBE2J1, the median seed-adjusted z-score was -1.2 (active).
In the case of GCCAGAAUCCUUUAGCAGUTT against CRTC1, the median seed-adjusted z-score is reported as 0.00363 (inactive).
In the case of CGGCAACUUCAAUAACAGUTT against LPHN1, the median seed-adjusted z-score is reported as -1.03 (active).
For GAGUUUUUCGAGCUCAUGATT against PGS1, the median seed-adjusted z-score was 1.36 (active).
For AGUGGUCCCUUCACAGGAATT against GNRH2, the median seed-adjusted z-score was 1.13 (active).
In the case of GCAAUAGGAUGGAUGAUCATT against GPSM2, the median seed-adjusted z-score is reported as -0.755 (inactive).
With AGACCAUAACUACUCACUATT against KDELR3 the median seed-adjusted z-score was 0.476 (inactive).
With CGCAUACUCUCGCCCUGUATT against ZNHIT2 the median seed-adjusted z-score was -0.339 (inactive).
In the case of GCAAAAAGAGCGAUCAGAATT against CNDP1, the median seed-adjusted z-score is reported as 0.203 (inactive).
With GAGUGGAAAUUUCACCUAUTT against IFNAR2 the median seed-adjusted z-score was -0.219 (inactive).
In the case of ACAACAUCAUGAUCCGAGATT against PIK3CD, the median seed-adjusted z-score is reported as 0.00831 (inactive).
With CAUCAUUACCAGAGCUACATT against RLN1 the median seed-adjusted z-score was 0.0637 (inactive).
For GCACUGAUGACAACAACUATT against HTR1F, the median seed-adjusted z-score was -0.127 (inactive).
For CCCAAUCCCUAUUUGAGAATT against ADRA1D, the median seed-adjusted z-score was -0.18 (inactive).
In the case of GGUUAUCGACGACAGCAGATT against AGAP3, the median seed-adjusted z-score is reported as 0.554 (inactive).
With GGUUAUCCUUUGCCCAGCATT against ACTL7A the median seed-adjusted z-score was 1.1 (active).
For CGACAUUGGUGACCCUCUUTT against DDOST, the median seed-adjusted z-score was -0.315 (inactive).
With GAAAUUUCUUAGGAACUCATT against ADH1B the median seed-adjusted z-score was 0.325 (inactive).
In the case of CGUCGCGCCCUGUACAUAATT against GPR35, the median seed-adjusted z-score is reported as -1.46 (active).
In the case of GGUUUUUCCGCCAACUAGATT against CAPS, the median seed-adjusted z-score is reported as -1.25 (active).
In the case of CCGGAAAUUUGGGACGCAATT against DHX58, the median seed-adjusted z-score is reported as -0.302 (inactive).
In the case of CUACUGUCCUGAUGUAUCATT against MYF5, the median seed-adjusted z-score is reported as -0.786 (inactive).
For GGAACUAGAUGUCAUGUAUTT against VILL, the median seed-adjusted z-score was 0.518 (inactive).
In the case of GCAGGGCAUUUAUGGGACATT against KRT79, the median seed-adjusted z-score is reported as 0.338 (inactive).
For GGAAGAAACCAUUACAAUATT against SNAPC3, the median seed-adjusted z-score was -1.72 (active).
With CCAAUAUUGUGGAUCCUUUTT against HTR4 the median seed-adjusted z-score was 0.444 (inactive).
For GCCUAGAGGACUACAAGAATT against FZD8, the median seed-adjusted z-score was -0.177 (inactive).
With GCUAAGAGCUUCGUGCUGATT against LGALS1 the median seed-adjusted z-score was 0.033 (inactive).
In the case of GUACUUCAGUGGAGUGAAATT against CDKL1, the median seed-adjusted z-score is reported as -0.28 (inactive).
With GACAAGACGUGGUCAAGAATT against BCL2L13 the median seed-adjusted z-score was 0.311 (inactive).
For GAGCACGACUGAAAAUGUATT against PTS, the median seed-adjusted z-score was -0.103 (inactive).
For GGCAGUACAUGUACGAUGATT against AGXT2L2, the median seed-adjusted z-score was -0.0495 (inactive).
With AGCCUGAAAGUAUCCGUAATT against CLTA the median seed-adjusted z-score was 0.243 (inactive).
With GACCUGGGCUUAGACAGUUTT against NDUFAB1 the median seed-adjusted z-score was -0.282 (inactive).
